Compounds with a hit are over-represented: about 4% of the library has one in this group of screens.
Beta apoptosis: beta cell apoptosis inhibition. INS-1E cytokine-induced death, ATP luminescence, 48 h; percent of positive-control rescue, neutral wells zero. protection from apoptosis, % (no concentration beside the values). actives 0.8% (n = 300,000). AID 435005;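 active means Every replicate reaches about 75%, or at least half do and their mean reaches it too, limit read from the data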;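 further: 0% = cytokine-treated negative control wells and 100% = positive control rescue; higher means more ATP so stronger rescue from cytokine killing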
Mdm2-MdmX inh: inhibitors of human Mdm2/MdmX interaction | AID 485346 | SaOS-2 split-luciferase Mdm2/MdmX complementation, luminescence | inhibition, % at 8 µM | actives 3% (n = 330,000);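 active means inhibition of at least 50% at 8 µM in the primary screen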
CSC inhib: cancer stem cell inhibition. cancer stem cell-like cells viability, luminescence. inhibition, % at 7.5 µM. actives 1.1% (n = 300,000); in the data active means inhibition above about 75%; tested in HMLE shEcad cells
PAX8 inh HTS: PAX8 transcriptional activity inhibition; inhibition, % at 12.6 µM; AID 652154; RMG-I TPO-luciferase reporter, SteadyGlo, 24 h; actives 1.2% (n = 360,000);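 active means mean replicate inhibition at least 60% with every replicate also reaching 60%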;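 further: luciferase light reporting Pax8 driven TPO promoter activity; plate controls were median of neutral control wells for no effect and mitoxantrone controls for full effect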
Gli-Sufu block: Gli-Sufu pathway antagonism. Sufu-KO-LIGHT fibroblasts, Gli luciferase reporter luminescence. inhibition, % at 5 µM. actives 0.74% (n = 340,000). AID 588413;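 active means inhibition above about 55%, limit read from the data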;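 further: 0% = DMSO-treated cells and 100% = wells with medium but no cells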
Shn3 3UTR inh: reduces Shn3 3'UTR luciferase signal in osteoblasts; Clone20 osteoblast Shn3 3'UTR firefly luciferase, 24 h; actives 0.52% (n = 360,000); inhibition, % at 12.5 µM; AID 588674;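 active means mean inhibition of at least 75% with every replicate also reaching 75%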;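 further: 0% = median of neutral control wells and 100% = pilot-screen positive control compound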
The depositor's hits bear a star; . = no result given.

SMILES | Beta apoptosis | Mdm2-MdmX inh | CSC inhib | PAX8 inh HTS | Gli-Sufu block | Shn3 3UTR inh
O=C(COc1ccccc1)Nc1nc(-c2ccncc2)cs1 | -7.1 | 36.4 | -7.7 | -7.6 | -3.5 | 26.1
C[C@H]1CN([C@@H](C)CO)C(=O)c2cc(NS(=O)(=O)c3ccccc3)ccc2O[C@@H]1CN(C)Cc1ccc(-c2ccccc2)cc1 | . | . | . | 3.3 | . | .
O=C(Nc1ccccc1)Nc1ccc(-n2ccc(C(F)(F)F)n2)cc1 | 115.7* | -56.6 | 40.1 | -195.4 | 39.6 | 65.0
Clc1cccc(CN2CCc3c([nH]c4ccccc34)C2)c1Cl | -1.7 | 40.9 | 111.1* | 5.2 | -1.8 | 22.3
CCCNC(=O)N[C@@H]1CC[C@H](CCn2cc(-c3cccc(F)c3)nn2)O[C@H]1CO | . | . | . | -0.1 | . | .
O=[N+]([O-])c1cccnc1N1CCC(c2cc(-c3cccc(C(F)(F)F)c3)n[nH]2)CC1 | 29.7 | 46.1 | 122.7* | . | 6.8 | .
C=CC[C@@]12N=C(c3ccc(OCCCO)cc3)O[C@@H]1c1ccccc1CN(CCS(=O)(=O)c1ccccc1)C2=O | . | . | . | 76.7* | . | .
COc1ccc(NC(=O)N(C)C[C@H]2Oc3ccc(N(C)C)cc3CC(=O)N([C@@H](C)CO)C[C@@H]2C)cc1 | . | . | . | -5.5 | . | .
CCOC(=O)/C(=N\Nc1cccc(C(F)(F)F)c1)N1CCOCC1 | -4.0 | -10.4 | 82.9* | 8.7 | -16.3 | 0.5
Nc1nc(-c2ccccc2)c(-c2ccc([N+](=O)[O-])cc2)s1 | 93.3* | 43.1 | 38.4 | 9.4 | 8.1 | 24.6
C[C@@H]1CN([C@H](C)CO)C(=O)c2cc(NC(=O)Nc3ccc(C(F)(F)F)cc3)ccc2O[C@@H](C)CCCCO[C@@H]1CN(C)S(=O)(=O)c1ccc(Cl)cc1 | . | . | . | -17.1 | . | .
C/C=C/c1ccc2c(c1)O[C@H](CN(C)Cc1ccccn1)[C@@H](C)CN([C@@H](C)CO)S2(=O)=O | . | . | . | 17.7 | . | .
CCCNC(=O)C[C@@H]1CC[C@@H]2[C@@H](COc3ccc(NC(=O)NCCC)cc3C(=O)N2C)O1 | . | . | . | 11.2 | . | .
O=C(O)c1ccc(N/N=C/c2ccc(OC(=O)c3cccc(Cl)c3)cc2)cc1 | -0.2 | -0.9 | 4.5 | 86.1* | 60.8* | 19.0
Cn1nc(C(C)(C)C)cc1C(=O)N1CCCCC1c1cc(C(=O)Nc2cccc3c2CCCC3)no1 (stereo not drawn) | . | . | . | -3.3 | . | 80.9*
CCCc1nc([N+](=O)[O-])c(S(=O)(=O)c2ccccc2)n1CC(C)C | -27.6 | 37.9 | 23.0 | 86.0* | 6.3 | 90.8*
CS(=O)(=O)c1ccc(S(=O)CC(=O)OCc2ccccc2)c([N+](=O)[O-])c1 (stereo not drawn) | . | . | . | 107.1* | 12.5 | 97.0*
CCCNC(=O)C[C@@H]1CC[C@@H]2[C@@H](COc3ccc(NC(=O)Nc4ccccc4)cc3C(=O)N2C)O1 | . | . | . | 10.5 | . | .
CCc1nc(NC(C)(C)C)c2cnn(-c3ccccc3)c2n1 | -1.0 | -9.9 | 95.3* | -145.2 | -15.7 | -61.8
COc1ccccc1NC(c1cccnc1)c1ccc2cccnc2c1O (stereo not drawn) | 14.1 | 13.3 | 40.1 | 1.2 | 3.2 | 33.5
CCOC(=O)c1c(CSC(=N)N)n(-c2ccc(Br)cc2)c2cc(Br)c(OC(C)=O)cc12 | . | . | . | -19.3 | 10.2 | -58.8
C[C@@H]1CCCCO[C@H](CN(C)S(=O)(=O)c2ccc(Cl)cc2)[C@@H](C)CN([C@@H](C)CO)C(=O)c2cc(NC(=O)Nc3ccc(F)cc3)ccc2O1 | . | . | . | 66.0* | . | .
CO[C@H]1CN(C)C(=O)c2ccc(NC(=O)NC(C)C)cc2OC[C@@H](C)N(C(=O)CC2CC2)C[C@H]1C | . | . | . | -12.5 | . | .
C/C=C/c1ccc2c(c1)O[C@@H](CN(C)C(=O)c1ccncc1)[C@@H](C)CN([C@@H](C)CO)S2(=O)=O | . | . | . | -7.8 | . | .
COc1ccc(NC(=O)c2cc3ccc(O)cc3o/c2=N\O)cc1 | . | -28.3 | 75.4* | 4.1 | -53.5 | -162.5
SMILES | Beta apoptosis | Mdm2-MdmX inh | CSC inhib | PAX8 inh HTS | Gli-Sufu block | Shn3 3UTR inh
COCC(=O)Nc1ccc2c(c1)OC[C@H](C)N(Cc1ccccn1)C[C@@H](C)[C@H](OC)CN(C)C2=O | . | . | . | 4.4 | . | .
Cc1cccc(N=N/C(=C\O)C(=O)c2cccs2)c1 | 12.7 | 39.8 | 91.6* | 13.7 | -2.4 | -0.7
CC(C)Oc1ccc(C(=O)/C=C2/C(=O)Nc3ccccc32)cc1 | 10.1 | 32.1 | 101.5* | 19.0 | -1.3 | 8.4
CCOc1ccc(Nc2cc(C)c3ccccc3n2)cc1 | 1.6 | -41.7 | 28.3 | -86.7 | -25.9 | -69.5
COc1cc(NC(=O)c2ccccn2)cc(OC)c1OC | -7.4 | 13.7 | -16.7 | -8.6 | -17.8 | 11.6
CCOC(=O)c1cnc(-n2nc(C)cc2C)nc1NCc1ccccc1 | 98.8* | 17.4 | 18.4 | 12.5 | 23.9 | 47.2
C[C@H]1CCCCO[C@@H](CN(C)S(=O)(=O)c2ccc(Cl)cc2)[C@@H](C)CN([C@@H](C)CO)C(=O)c2cc(N(C)C)ccc2O1 | . | . | . | 69.9* | . | .
CN1C(=O)c2cc(NC(=O)c3ccc(C(F)(F)F)cc3)ccc2OC[C@H]2O[C@H](CC(=O)NCc3ccc4c(c3)OCO4)CC[C@@H]21 | . | . | . | 12.8 | . | .
CC(C)CC#Cc1ccc2c(c1)O[C@@H](CN(C)S(C)(=O)=O)[C@@H](C)CN([C@@H](C)CO)S2(=O)=O | . | . | . | -21.4 | . | .
COc1ccc(-c2cn(CC[C@H]3CC[C@@H](NC(=O)Cc4ccccn4)[C@H](CO)O3)nn2)cc1 | . | . | . | 76.6* | . | .
CCN1[C@@H]2Cn3c(ccc(C4=CCCCC4)c3=O)[C@H]1[C@@H](C(=O)NC1Cc3ccccc3C1)[C@@H]2CO | . | . | . | 12.7 | . | .
O=c1oc2ccccc2cc1-c1nc2c(s1)CCc1ccccc1-2 | -11.4 | -32.3 | -4.8 | 3.8 | 4.2 | -42.4
COc1ccc(-c2csc(NC(=O)c3c(OC)cccc3OC)n2)cc1 | -5.4 | 26.3 | 2.9 | 4.5 | 12.4 | 6.3
Cc1ccc(S(=O)(=O)Nc2ccc3c(c2)C(=O)N([C@H](C)CO)C[C@@H](C)[C@@H](CN(C)Cc2ccc(C(F)(F)F)cc2)OCCCC[C@@H](C)O3)cc1 | . | . | . | 87.4* | . | .
Cc1ccc(C(=O)N/N=C/c2ccc([N+](=O)[O-])s2)cc1 | -55.7 | 22.2 | -1.2 | . | -28.8 | 89.8*
O=C(C[C@@H]1C[C@@H]2c3cc(NS(=O)(=O)c4ccc(F)cc4)ccc3O[C@@H]2[C@H](CO)O1)NCc1ccc(Oc2ccccc2)cc1 | . | . | . | 55.7 | . | 48.5
CN(C)c1ccc2c(c1)[C@@H]1C[C@@H](CC(=O)NCc3ccc(Oc4ccccc4)cc3)O[C@@H](CO)[C@@H]1O2 | . | . | . | 85.5* | . | .
C[C@@H]1CCCCO[C@@H](CN(C)Cc2ccc(Cl)c(Cl)c2)[C@H](C)CN([C@H](C)CO)C(=O)c2cc(NS(=O)(=O)c3ccccc3)ccc2O1 | . | . | . | 93.0* | . | .
COc1ccccc1CNC(=O)C[C@H]1CC[C@@H]2[C@H](COC[C@@H](O)CN2Cc2cccc(-c3ccncc3)c2)O1 | . | . | . | 20.9 | . | .
Cc1ccc(S(=O)(=O)Nc2ccc3c(c2)C(=O)N([C@@H](C)CO)C[C@@H](C)[C@@H](CN(C)Cc2ccc(Cl)c(Cl)c2)OCCCC[C@@H](C)O3)cc1 | . | . | . | 96.3* | . | .
O=C(Nc1ccc(F)cc1)Nc1ccc2c(c1)[C@@H]1C[C@H](CC(=O)N3CCOCC3)O[C@H](CO)[C@@H]1O2 | . | . | . | 12.9 | . | .
C[C@@H]1CCCCO[C@@H](CN(C)Cc2ccc(Cl)c(Cl)c2)[C@H](C)CN([C@@H](C)CO)C(=O)c2cc(NS(=O)(=O)c3ccc(Cl)cc3)ccc2O1 | . | . | . | 104.2* | . | .
CCCC(=O)Nc1ccc2c(c1)OC[C@H](C)N(CCC(F)(F)F)C[C@H](C)[C@@H](OC)CN(C)C2=O | . | . | . | -30.9 | . | .
Cc1cc(C(=O)COc2cccnc2[N+](=O)[O-])c(C)n1-c1ccccc1 | -2.7 | 49.3 | 0.8 | 12.6 | 16.9 | 90.3*

Assay outcomes (PubChem)
